Assay outcomes deposited in PubChem BioAssay by National Center for Advancing Translational Sciences (NCATS).
Sampled rows, rich in hits. Any-hit rate of the full collection: about 8.8%.
IL-1B inflam inh: qHTS for Inhibitors of Inflammasome Signaling: IL-1-beta AlphaLISA Primary Screen; THP-1 LPS/ATP IL-1B secretion, AlphaLISA, 16 h; stronger effect = lower value; hit rate 4.7% among 360,000; AID 743279, 2014; activity change, % at 57.5 µM; in the data active = activity change below about -50%; inconclusive = mostly about -30% to -49%
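THP-1 cells pretreated 1 hr with compounds (up to 57.5 uM final), then stimulated with LPS (250 ng/mL final) plus ATP (1.25 mM final); secreted IL-1B measured by AlphaLISA after 16 hr, decreased signal indicating inhibition.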
HT1080NT lethal: qHTS for induction of synthetic lethality in tumor cells producing 2HG: qHTS for the HT-1080-NT fibrosarcoma cell line; HT-1080-NT fibrosarcoma viability, CellTiter-Glo ATP luminescence, 48 h; AID 686970, 2013; Potency, µM (top dose mostly 46.1 µM), without a hit: top-dose activity, negative = less viability, usual class: cytotoxic; hit rate 1.6% among 360,000;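 also: NT is the 2HG producing partner of a matched IDH1 knockdown line; potency is read from the fitted curve at half-maximal effect; 0% = DMSO-treated cells and -100% = media-only wells without cells; nearly all actives have a fitted effect of over 55% in size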
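750 cells/well, RPMI + 5% FBS; 2 h settle, compound pin-transfer, 48 h at 37 degrees C. CellTiter-Glo 10 min RT, luminescence. Normalized to DMSO and media-only wells.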
KB-V1 cytotox: qHTS assay for MDR1-selective chemotherapeutics: Primary screen using the drug-selected MDR subline cells KB-V1 | KB-V1 MDR cells viability, CellTiter-Glo, 72 h | Potency, µM (series often up to 46.1 µM), most hits filed as cytotoxic | hit rate 3.4% among 400,000 | AID 1347076, 2019; also: potency is read from the fitted curve at half-maximal effect; nearly all actives have a fitted effect of over 60% in size
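Cells of the MDR subline KB-V1 are plated, dosed with compound at multiple concentrations, and incubated 72 h at 37 degrees C; CellTiter-Glo is then added and luminescence read after 10 min.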
HT1080 IDH1KD tx: qHTS for induction of synthetic lethality in tumor cells producing 2HG: qHTS for the HT-1080-IDH1KD cell line; Potency, µM (highest dose often 46.1 µM), for the others: at the top dose activity, negative = toxicity, most hits filed as cytotoxic; hit rate 2% among 360,000; HT-1080 IDH1 knockdown viability, ATP luminescence, 48 h;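 also: potency is read from the fitted curve at half-maximal effect; 0% = DMSO wells and -100% = cell-free medium wells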
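Cytotoxicity counter-line: IDH1KD HT-1080, 48 h, CellTiter-Glo. Curves classed by r2, magnitude and activity.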
KB-3-1 tox: qHTS assay for MDR1-selective chemotherapeutics: Primary screen using the parental adenocarcinoma cell KB-3-1 | hit rate 1.4% among 400,000 | KB-3-1 viability, CellTiter-Glo ATP luminescence, 72 h | Potency, µM (doses to about 46.1 µM), most hits filed as cytotoxic | AID 1347075, 2019; also: potency is read from the fitted curve at half-maximal effect; nearly all actives have a fitted effect of over 60% in size
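Cells are dispensed, compounds pinned in, plates held at 37 °C for 72 h, then CellTiter-Glo is added and luminescence read after 10 minutes. Cell line: parental KB-3-1 in phenol-red-free DMEM, 10% FBS.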
Numbers without * were called inactive; ! = a repeat was not active; [ ] = another dose, or the depositor's remark. Unless noted, calls follow the shape of the dose curve; as a rule, active = well fitted curve in the direction sought with a large enough effect; inconclusive = small, poorly fitted or top-dose-only effect, or another doubt; inactive = no such curve, though single readings can be large; an effect the other way counts as inactive or inconclusive. Unless noted, % is scaled to controls: 0 for no effect and ±100 for the full control effect.

`Cc1ccc(C)c(NC(=O)c2cnn(-c3cccc(F)c3)c2C2CCN(C(=O)OC(C)(C)C)CC2)c1` gave KB-V1 cytotox inactive and KB-3-1 tox inactive.
For CN1C(=O)/C(=C\c2ccccc2F)Sc2ccc(C(=O)NC3CCN(Cc4ccccc4)CC3)cc21 the results were IL-1B inflam inh -14.3, HT1080NT lethal 20.6µM*, KB-V1 cytotox inactive, HT1080 IDH1KD tx 16.4µM* and KB-3-1 tox inconclusive.
Screening CCOC(=O)C1(CCOc2ccccc2)CCN(Cc2ccc(O)cc2)CC1 returned IL-1B inflam inh 0.0, HT1080NT lethal -16.0%, KB-V1 cytotox inactive, HT1080 IDH1KD tx -12.9% and KB-3-1 tox inactive.
COc1ccccc1NS(=O)(=O)c1cc(-c2cc(C)no2)ccc1OC was read as IL-1B inflam inh 31.0, HT1080NT lethal -14.8%, KB-V1 cytotox inactive, HT1080 IDH1KD tx -27.7% and KB-3-1 tox inactive.
Cc1c(Cl)ccc2c(C(=O)NCCN3CCCCC3)cc(-c3ccccn3)nc12 was read as IL-1B inflam inh -96.7*, HT1080NT lethal inconclusive, KB-V1 cytotox inconclusive, HT1080 IDH1KD tx 23.1µM* and KB-3-1 tox inactive.
CCOC(=O)c1c(C)[nH]c(C(=O)N/N=C\c2ccccc2O)c1C was read as IL-1B inflam inh 29.0, HT1080NT lethal 7.31µM*, KB-V1 cytotox 2.06µM*, HT1080 IDH1KD tx 5.8µM* and KB-3-1 tox inconclusive.
For Cc1ccc(-c2nc(Nc3ccc(O)cc3)c3ccccc3n2)cc1 the results were IL-1B inflam inh -87.8*, HT1080NT lethal 20.6µM*, KB-V1 cytotox inconclusive, HT1080 IDH1KD tx 20.6µM* and KB-3-1 tox inconclusive.
COc1ccc(-c2cc(C)no2)cc1S(=O)(=O)NCCCN1CCCCCC1 was read as IL-1B inflam inh -51.5*, HT1080NT lethal -9.3%, KB-V1 cytotox inactive, HT1080 IDH1KD tx -2.2% and KB-3-1 tox inactive.
For O=C(NCc1ccccc1)C(c1ccccc1)N(Cc1ccc2c(c1)OCO2)C(=O)Cc1cccs1 (configuration not stated) the results were IL-1B inflam inh -26.2, HT1080NT lethal -18.1%, KB-V1 cytotox 13µM*, HT1080 IDH1KD tx -27.6% and KB-3-1 tox inactive.
O=C(CCCN1C(=O)/C(=C/c2ccccc2)SC1=S)Nc1cccc(O)c1 was read as IL-1B inflam inh -52.3*, HT1080NT lethal -27.0%, KB-V1 cytotox inactive, HT1080 IDH1KD tx -23.5% and KB-3-1 tox inconclusive.
Screening Cc1ccc(-n2c(C)nnc2SCC(=O)N(C)c2c(N)n(Cc3ccccc3)c(=O)[nH]c2=O)cc1 returned IL-1B inflam inh -18.3, HT1080NT lethal 1.4%[9.24 µM], KB-V1 cytotox inactive, HT1080 IDH1KD tx 10.1% and KB-3-1 tox inactive.
Screening CCOC(=O)C1=C(c2ccccc2)NC(N)=NC1c1ccc(OCc2ccc(C(=O)OC)cc2)cc1 (configuration not stated) returned IL-1B inflam inh -66.6*, HT1080NT lethal 23.1µM*, KB-V1 cytotox inconclusive, HT1080 IDH1KD tx 20.6µM* and KB-3-1 tox inconclusive.
For COc1ccc(CNC(=O)C/C(C)=N/NC(=O)Cc2ccc(OC)c(OC)c2)cc1 the results were IL-1B inflam inh 13.5, HT1080NT lethal 25.4%, KB-V1 cytotox inactive, HT1080 IDH1KD tx 16.6% and KB-3-1 tox inactive.
`O=C(Nc1ccc(OC(F)(F)F)cc1)Nc1cccc([N+](=O)[O-])c1` gave IL-1B inflam inh -106.0*, HT1080NT lethal inconclusive, KB-V1 cytotox 16.4µM*, HT1080 IDH1KD tx inconclusive and KB-3-1 tox 11.6µM*.
Cc1ccc2oc(C(=O)NCc3ncc(C)[nH]3)c(C)c2c1 was read as IL-1B inflam inh -9.9, HT1080NT lethal 18.4µM*, KB-V1 cytotox inconclusive, HT1080 IDH1KD tx 16.4µM* and KB-3-1 tox 10.3µM*.
`CCOC(=O)C1(Cc2cccc(OC)c2)CCN(C/C=C/c2ccccc2)CC1` gave IL-1B inflam inh -91.6*, HT1080NT lethal -13.3%, KB-V1 cytotox inactive, HT1080 IDH1KD tx -28.1% and KB-3-1 tox inactive.
Screening O=C(CN1CCN(Cc2ccccc2)CC1)N/N=C/C=C/c1ccccc1[N+](=O)[O-] returned IL-1B inflam inh -1.9, HT1080NT lethal 9.4%, KB-V1 cytotox inactive, HT1080 IDH1KD tx 20.0% and KB-3-1 tox inactive.
Screening Cc1cc(Nc2ccc(C(C)C)cc2)n2ncnc2n1 returned IL-1B inflam inh 25.4, HT1080NT lethal 1.7%, KB-V1 cytotox 7.31µM*, HT1080 IDH1KD tx -2.3% and KB-3-1 tox 14.6µM*.
CC(C)C(=O)NC(c1ccc([N+](=O)[O-])cc1)c1c(O)ccc2ccccc12 (configuration not stated) was read as IL-1B inflam inh -87.8*, HT1080NT lethal inconclusive, KB-V1 cytotox inconclusive, HT1080 IDH1KD tx inconclusive and KB-3-1 tox inactive.
`CC(=O)NC(c1ccc(F)c(F)c1)c1nc(-c2ccccc2)cs1` (configuration not stated) gave IL-1B inflam inh -4.9, HT1080NT lethal -11.0%, KB-V1 cytotox inactive, HT1080 IDH1KD tx 10.2% and KB-3-1 tox inactive.
`CCOc1ccc(CCNC(=O)CN2C(=O)NC3(CCCC3)C2=O)cc1OCC` gave IL-1B inflam inh 2.1, HT1080NT lethal 0.0%, KB-V1 cytotox inactive, HT1080 IDH1KD tx 11.1% and KB-3-1 tox inactive.
Screening CCCCc1c(C)[nH]c2c(OC)cccc2c1=S returned KB-V1 cytotox inactive and KB-3-1 tox inactive.
Screening CCc1nc2ccc(C(=O)N(C)Cc3ccccc3)cn2c1N(CC)CCN(C)C returned IL-1B inflam inh -2.6, HT1080NT lethal 18.4%, KB-V1 cytotox inactive, HT1080 IDH1KD tx 25.1% and KB-3-1 tox inactive.
For O=C(Cn1sc2ccccc2c1=O)Nc1ccccc1 the results were IL-1B inflam inh -104.2*, HT1080NT lethal inconclusive, KB-V1 cytotox inactive, HT1080 IDH1KD tx inconclusive and KB-3-1 tox inconclusive.
Screening CC(C)(C)[C@@H]1CCC(=O)N(CC[C@H](N=[N+]=[N-])c2ccccc2)CC1 returned IL-1B inflam inh -23.9, HT1080NT lethal 2.0%, KB-V1 cytotox 20.6µM*!, HT1080 IDH1KD tx 1.0% and KB-3-1 tox inactive.
For Cc1ncoc1C(=O)Nc1ccc(Oc2ccccc2)cc1 the results were IL-1B inflam inh 20.8, HT1080NT lethal -7.0%, KB-V1 cytotox 18.4µM*, HT1080 IDH1KD tx -26.7% and KB-3-1 tox inactive.
Screening CCOc1ccc(S(=O)(=O)N2CCCCC2)cc1NC(=O)Cc1ccsc1 returned IL-1B inflam inh 14.5, HT1080NT lethal 0.2%, KB-V1 cytotox 11.6µM*, HT1080 IDH1KD tx 2.7% and KB-3-1 tox inactive.
CC1(C)CC(=O)C2=C(C1)OC(N)=C(C#N)C2c1cn(-c2ccccc2)nc1-c1ccccc1 (configuration not stated) was read as IL-1B inflam inh -53.8*, HT1080NT lethal 14.6µM*, KB-V1 cytotox inactive, HT1080 IDH1KD tx inconclusive and KB-3-1 tox inactive.
